# Data as given in PubChem BioAssay (NCI).
# This is part of a sample that, as a whole, favours compounds with a hit. Of some 79,000 tested, about 15% had one in any assay. Values without a mark were called inactive. Activity calls are given as the source filed them. Rule as the data show it: active = growth inhibition above about 70%; inactive = the rest.
# Assay: NCI Yeast Anticancer Drug Screen. Data for the wt2 strain (AID 169);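 also: 0% = growth of vehicle-treated yeast cultures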
# Settings: S. cerevisiae wt2 strain growth inhibition, stronger effect = higher value
# Procedure: Growth inhibition of yeast strains with defined genetic alterations is measured as a screen for potential anti-cancer activity. Selected strains with alterations in DNA damage repair or cell cycle control were exposed to compounds and growth inhibition was measured relative to vehicle treated controls. The strain used in this assay is wt2
SMILES,growth inhibition (at 1.2 µM) [%],growth inhibition (at 3.7 µM) [%],growth inhibition (at 11.0 µM),growth inhibition (at 33.0 µM),growth inhibition (at 100.0 µM)
Cc1c2cc[n+](CCN3CCCCC3)cc2c(C)c2c1[nH]c1ccc(O)cc12,5,4,5%,12%,96% (active)
COc1cc(/C=C/c2sc3ccccc3[n+]2C)ccc1N(C)C,0,-1,-2%,62%,97% (active)
CC(=O)CC(=O)/C=C/c1cccs1,-17,-17,-9%,-10%,84% (active)
CC(=O)O[C@H]1C(=O)[C@@]2(C)[C@H]([C@H](OC(=O)c3ccccc3)[C@]3(O)C[C@H](OC(=O)[C@H](O)[C@@H](NC(=O)c4ccccc4)c4ccccc4)C(C)=C1C3(C)C)[C@]1(OC(C)=O)CO[C@@H]1C[C@@H]2O,-2,-2,-4%,-4%,-5%
Cc1cc(C(C)(C)CC(C)(C)C)cc(O)c1O,2,27,71% (active),89% (active),54%
COc1ccc(N2C(=O)CC(Cl)C2=O)cc1 (stereo not given),-4,-1,37%,99% (active),100% (active)
N#C/C(=C/N1C(=O)/C(=C/c2ccc([N+](=O)[O-])cc2)SC1=S)c1nc2ccccc2s1,1,4,8%,31%,75% (active)
O=[N+]([O-])/C(C(Cl)=C(Cl)Cl)=C1/OCCS1,7,32,95% (active),99% (active),99% (active)
